Laboratory results taken from ChEMBL document CHEMBL3988442, “University of Dundee, Small-Polar-MMV Screening Library” (2021).
In all, about 48,000 compounds went through this assay and about 13,000 (27%) showed an effect of 50% or more. The list shows a part of the results.

The compounds below were run on Wolbachia pipientis (assay: Anti-Wolbachia Cell-Based Screen). Conditions: 5 µM.
Type: functional
Set-up: scale not given: in the data most compounds retested in dose-response had high values

| Compound | Percent Effect [%] |
| --- | --- |
| COc1ccc(C(=O)N2CCC(Nc3cccnn3)CC2)c(OC)c1 | -3.344 |
| O=C(Cc1c[nH]c(=O)[nH]c1=O)N1CCCCC1CCc1cccc(O)c1 (stereo not given) | 2.49 |
| Cc1cn2c(n1)CCC(NC(=O)c1cc(C(C)C)no1)C2 (stereo not given) | 2.478 |
| CN(C)CC1CN(Cc2csc(C3CCCC3)n2)CCO1 (stereo not given) | 6.428 |
| CC(=O)c1c(O)ccnc1C(F)(F)F | -30.29 |
| Cc1csc(CN2CCC[C@]3(C[C@H](OCC4CC4)CO3)C2)n1 | 94.91 |
| Cc1cccc(-c2ccc(C(=O)NCC3CCCO3)c(=O)[nH]2)c1 (stereo not given) | 118.6 |
| Cc1nc2ccc(C(=O)N(CCC#N)CCC#N)cc2nc1C | -2.079 |
| COc1cccc(OC)c1C(=O)N1C[C@@H](CN(C)C)[C@@H](CO)C1 | -5.352 |
| Cc1ncc(CN(C)CCO)c2cc(C(=O)c3ccc(Br)cc3)oc12.Cl | 142.2 |
| CN1CC(Oc2ccccc2)=NC(SCC(=O)Nc2ccc(Cl)cc2)=N1 | 11.53 |
| CCC(=O)N1CCCC1c1csc(Nc2cnccn2)n1 (stereo not given) | 122 |
| Cc1nn(C)c(C)c1C1CCCN1Cc1cccc(C(=O)N(C)C)c1 (stereo not given) | -5.304 |
| Cc1cc(C2CCC2)nc(N(C)Cc2ncccc2C)n1 | 22.22 |
| CC(C)N(C)C(=O)C1=NOC2(CCN(C(=O)c3ccc(Cl)cc3)C2)C1 (stereo not given) | -15.34 |
| Cn1cnc2c(N3CCCC3)nc(C3CCN(CC4CC4)CC3)cc21.O=C(O)C(F)(F)F.O=C(O)C(F)(F)F | -3.967 |
| CCNC(=O)c1ccoc1CN1c2ccccc2CC1C (stereo not given) | -6.269 |
| Cc1ccsc1CN(C)Cn1nccc1-c1cccnc1 | 34.48 |
| CC(NC(=O)Cn1cccnc1=O)c1ccc(C(F)(F)F)cc1 (stereo not given) | -2.849 |
| CN(CC(=O)N(C)C(c1ccc(Cl)cc1)c1cccnc1)C1CC1 (stereo not given) | 97.71 |
| NC(=O)c1cnn2c1NCC(CNC1(c3ccccc3)CCC1)C2 (stereo not given) | 91.1 |
| O=C1CCCN1Cc1ncn2c1CN(C(=O)c1cccc(F)c1)CCC2 | 7.876 |
| CN(Cc1nncn1C)C(=O)c1cc(COc2ccccc2)[nH]n1 | -18.45 |
| O=C(Nc1ccc(N2CCCC2)nc1)N1CCc2ccccc2C1 | 28.26 |
| Fc1ccc(OCc2nnc([C@H]3CCN(Cc4ccncc4)C3)o2)cc1 | 12.6 |

| Compound | Percent Effect [%] |
| --- | --- |
| COC1CN(CCO)S(=O)(=O)c2ccccc21 (stereo not given) | 103.3 |
| COc1cc(C(=O)N2CCCS2(=O)=O)ccc1C | -0.1842 |
| CC(C)c1nccn1C(C)C(=O)NC1CCOCC1 (stereo not given) | -4.368 |
| CCCc1ncc(CN(CCOC)Cc2cccs2)cn1 | -13.63 |
| CCOC(=O)Cn1ccc2cc(NC(=O)N3CCSCC3)ccc21 | -0.3314 |
| COc1cccc(CCC(=O)N2CCCC(n3cc(C)cn3)C2)c1 (stereo not given) | -1.259 |
| Cc1nccc(CN2CC[C@H](Oc3cccc(F)c3)[C@@](C)(O)C2)n1 | -4.258 |
| COCCOc1ccnc(-c2noc([C@@H]3CCCN3CC(C)(C)C)n2)c1 | 20.74 |
| CCOc1ncccc1NC(=O)N1CCc2ccccc2C1 | -0.7073 |
| CNS(=O)(=O)c1ccc(CN2CCCC2c2ccc(F)cc2)cc1 (stereo not given) | -2.722 |
| Cc1nc(C)n(CC2CCCN(Cc3nc(C)c(C)o3)C2)n1 (stereo not given) | 2.327 |
| Cc1nnc(N2CCO[C@H]3[C@@H](OCc4ccccn4)CC[C@@H]32)s1.O=C(O)C(F)(F)F.O=C(O)C(F)(F)F | 0.4576 |
| Cc1nn(C)cc1CN1CCCCCC1c1ccccc1Cl (stereo not given) | 134.4 |
| Cc1cnc(N2CCCC(c3ccccc3)C2)nc1-c1ccnn1C (stereo not given) | -17.82 |
| O=C1CC2(CCN(Cc3cccs3)C2)CN1c1cccc(F)c1 (stereo not given) | 17.5 |
| CCCc1cc(CNC2CCN(c3cc(C)nc(N)n3)CC2)on1 | 82.71 |
| CSc1ccccc1CN1C[C@H]2CC[C@@H]1CN(Cc1[nH]cnc1C)C2 | -3.423 |
| CCNC(=O)NC(=O)CN1CCOC(c2ccc(Br)cc2)C1 (stereo not given) | -12.38 |
| c1cnn(Cc2ccc(CN3CCC4(CCNCC4)C3)cc2)c1 | 15.29 |
| CCOCCN1CCCC(c2cc(C(N)=O)[nH]n2)C1 (stereo not given) | -3.243 |
| Cc1ccc(CNC(=O)Nc2nncs2)n1C | -4.226 |
| CC(C)c1nc(N2CCC(N3CCCCCC3)CC2)c2cnn(C)c2n1 | 83.71 |
| CC[C@@]1(O)CCN(C(=O)CCNC(=O)c2ccc(F)cc2)C[C@H]1O | -29.52 |
| CN(C)C(=O)CO[C@H]1CN(Cc2ccsc2)[C@@H]2COC[C@H]12.O=C(O)C(F)(F)F | 92.71 |
| Cc1c(C(=O)NCCCS(C)(=O)=O)cccc1-c1ccccn1 | 78.39 |
